A selection: hits, their analogues and other compounds. The true share with any hit is near 27%.
CYP2C9 activ = human CYP2C9 activators, primary screen, biochemical, luminescence | activation factor at 5 µM | AID 1024, 2008 | recombinant CYP2C9, luciferin-H conversion; active compounds read high; factor 1 = untreated enzyme, 0 = blocked | Cytochrome P450 2C9 (Homo sapiens), P11712 | 1.4% of 96,000 active;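 active means activation factor of 2 or more for CYP2C9 at a 5 µM dose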;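 further: 0 = sulfaphenazole-blocked wells and 1 = vehicle-only wells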
Target sequence (P11712 whole entry, looked up): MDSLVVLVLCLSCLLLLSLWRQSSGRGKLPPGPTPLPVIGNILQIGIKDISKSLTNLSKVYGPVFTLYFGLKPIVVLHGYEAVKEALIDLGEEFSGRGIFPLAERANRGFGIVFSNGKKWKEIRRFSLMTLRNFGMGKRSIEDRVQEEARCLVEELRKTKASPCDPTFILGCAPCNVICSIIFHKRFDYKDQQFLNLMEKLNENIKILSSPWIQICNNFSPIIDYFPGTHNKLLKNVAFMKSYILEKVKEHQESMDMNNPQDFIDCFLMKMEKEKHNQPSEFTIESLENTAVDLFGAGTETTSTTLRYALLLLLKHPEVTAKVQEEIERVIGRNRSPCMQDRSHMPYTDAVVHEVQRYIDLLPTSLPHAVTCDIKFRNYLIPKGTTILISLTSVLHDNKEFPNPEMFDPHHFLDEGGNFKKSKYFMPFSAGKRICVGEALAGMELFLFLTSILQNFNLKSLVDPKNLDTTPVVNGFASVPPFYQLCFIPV
Cav32 inh = Cav3.2 calcium influx blockers – cell-based, Fluo-4 calcium fluorescence, FDSS, MLSMR library, primary screen. B-score at 10 µM. AID 449739, 2010. 4% of 100,000 active. Cav3.2-expressing cells; active compounds read low;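 active means single-dose well whose peak fluorescence ratio is a statistical outlier from its plate by either plate-standardised score or position-corrected B-score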
CYP2C9 inh = blockers of cytochrome P450 2C9 activity – biochemical, luminescence, ADME assay, primary screen; P11712; AID 777, 2007; CYP2C9 Supersomes, luciferin-H conversion; inhibition, % at 5 µM; 20% of 96,000 active;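 active means blocking of liver enzyme CYP2C9 beyond about 50% at 5 µM, limit read from the data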
CYP2C19 act = human CYP2C19 activators, primary screen, biochemical, luminescence; activation factor at 5 µM; recombinant CYP2C19, luciferin-H EGE luminescence; active compounds read high; 0 = fully inhibited enzyme, 1 = untreated enzyme; Cytochrome P450 2C19 (Homo sapiens), P33261; 96,000 tested, under 10 active;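 active means activation factor of at least 2 at 5 µM in the primary screen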;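 further: 0 = wells with 2.5 mM tranylcypromine and 1 = vehicle-only wells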
CYP2C19 inh = blockers of cytochrome P450 2C19 activity – biochemical, luminescence, ADME assay, primary screen. 21% of 96,000 active. P33261. inhibition, % at 5 µM. CYP2C19 Supersomes, luciferin-H EGE luminescence, 30 min;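 active means CYP2C19 inhibition above a set limit at 5 µM in the primary screen, cut at about 50% in these data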;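 further: plate controls were negative control wells for no effect and 2.5 mM tranylcypromine positive control for full effect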
* marks the source's active call; other numbers are inactive results; · = not tested or not shown.

SMILES | CYP2C9 activ | Cav32 inh | CYP2C9 inh | CYP2C19 act | CYP2C19 inh
CCOC(=O)Cc1csc(NC(=O)c2ccc(C)o2)n1 | 0.3 | 1.8 | 72* | 0.3 | 73*
COCC(C)NC(C(=O)Nc1ccc(C)c(Cl)c1)c1ccccc1 (stereo not drawn) | 0.1 | · | 86* | 0.1 | 86*
O=C(Nc1ccccc1)C1CCCCC1 | · | 0.003 | · | · | ·
CCN(CC)c1ccc(NC(=O)CCCCCN2C(=O)c3ccccc3C2=O)cc1 | 0.2 | -1.9 | 76* | 0.8 | 19
CC(C)(C)c1ccc(C(=O)/C=C2\NC(=O)CS2)cc1 | 0.9 | · | 6 | 1.3 | -27
Cc1cccc(N(C(=O)CNC(=O)c2ccco2)C(C(=O)NC2CCCC2)c2ccncc2)c1 (stereo not drawn) | · | 0.11 | · | · | ·
COc1cc(C(CCN2CCCCC2)c2c(OC)cc(OC)c3c(C)cc(=O)oc23)cc(OC)c1OC (stereo not drawn) | · | 0.95 | · | · | ·
O=C(Nc1nc2ccc(S(=O)(=O)N3CCCCC3)cc2s1)C1CCCO1 (stereo not drawn) | 0.2 | 0.046 | 77* | 0.9 | 7
CCOc1ccc(N2C(=O)CC(n3ccc(C)n3)C2=O)cc1 (stereo not drawn) | · | 0.78 | · | · | ·
COc1cc([C@@H]2[C@H]3CNCC=C3C(C#N)=C(N)C2(C#N)C#N)ccc1OC(C)C | 0.9 | 0.095 | 14 | 1 | 0
N#Cc1c(NC(=O)CCN2C(=O)c3ccccc3C2=O)oc(-c2ccccc2)c1-c1ccccc1 | 0.2 | -7.2* | 82* | 0.7 | 30
O=C(NCc1csc(-c2ccccc2)n1)c1ccco1 | 0.9 | -0.11 | 14 | 0.2 | 84*
O=C(Nc1ccc(Cl)cn1)c1ccc(COCC(F)(F)C(F)F)o1 | 0.8 | -0.6 | 22 | 0.3 | 72*
COc1cc(NC(=O)c2ccccc2Cl)c(OC)cc1NC(=O)CN1CCOCC1 | 0.6 | 0.89 | 45 | 0.9 | 13
Cc1ccc(-n2nnnc2SCC(N)=O)c(C)c1 | 1.1 | -0.016 | -6 | 0.9 | 8
CCOC(=O)CC(=O)Nc1nnc(C(C)C)s1 | 1 | 0.0023 | 3 | 1 | 4
O=C(NCCCO)C12CC3CC(CC(C3)C1)C2 | · | -1.2 | · | · | ·
Cc1cc(C)c(S(=O)(=O)N(C)CC(=O)NC2CCCC2)c(C)c1 | 2.2* | 0.63 | -124 | 0.2 | 80*
O=C(NNS(=O)(=O)c1ccc(Cl)cc1)c1cnn(-c2ccccc2)c1-n1cccc1 | 0.4 | -2.6 | 64* | 0.8 | 23
CCCc1cc(=O)[nH]c(SCC(=O)NC2CCCCC2)n1 | 0.9 | 1.3 | 12 | 0.6 | 42
Cc1cc(NC(=O)Cc2cccs2)nn1CC(=O)NCc1ccco1 | 1.1 | · | -11 | 1 | 1
CCCCC(SCC(=O)Nc1ccccc1)C(=O)O (stereo not drawn) | 0.3 | -0.16 | 70* | 0.8 | 16
Cn1c(SCC(=O)NC(=O)NCc2ccco2)nnc1C(F)(F)F | 0.9 | · | 12 | 0.9 | 15
Cc1ccc(NS(=O)(=O)c2ccc3c(c2)c(=O)n(C)c(=O)n3C)cc1F | 0.1 | 0.39 | 92* | 0.1 | 94*
COC(=O)c1c(NC(=O)c2ccc(C)c(S(=O)(=O)Nc3ccccc3C)c2)sc2c1CCCC2 | 0.4 | -1.2 | 59* | 1 | 2
SMILES | CYP2C9 activ | Cav32 inh | CYP2C9 inh | CYP2C19 act | CYP2C19 inh
CC(C)C(c1nnnn1Cc1ccccc1)N(Cc1ccco1)Cc1cccs1 (stereo not drawn) | 0.1 | -0.97 | 89* | 0 | 96*
CCCCNC(=O)Nc1nnc(-c2ccc(Cl)cc2)o1 | 1.1 | 0.029 | -9 | 1.1 | -13
Nn1cc(-c2ccccc2)nc1SCC(=O)NCCN1C(=O)CSC1=O | 0.8 | 0.52 | 16 | 0.4 | 60*
O=C(NC12CC3CC(CC(C3)C1)C2)c1cncc(O)c1 | 0.9 | -0.17 | 13 | 0.9 | 14
CCCN(CCC)c1nc(NC2CCN(C(=O)OCC)CC2)nc(OC)n1 | 0.5 | -11* | 49 | 0.7 | 31
CC(C)=C1C2CCC1C1C(=O)N(NC(=O)COc3ccc(Cl)c(C)c3)C(=O)C21 (stereo not drawn) | 1 | -5.3* | 0 | 0.5 | 49
O=C1OCCC1Sc1ncnc2sccc12 (stereo not drawn) | 1.3 | -0.2 | -29 | 1.1 | -7
CCOc1ccc(-c2cc(N)n(S(=O)(=O)c3ccc(OC)c(OC)c3)n2)cc1 | 0.7 | 0.63 | 34 | 0.6 | 40
COc1ccc(C2CC(=O)C3=C(C2)Nc2ncnn2C3c2ccccc2)cc1 (stereo not drawn) | 0.6 | 0.83 | 37 | 0.6 | 41
CCCN1CN(Cc2ccco2)c2nc3ccccc3n2C1 | 1 | 0.079 | 2 | 0.9 | 11
O=C(c1ccc(Cl)c(Cl)c1)c1cnc(Nc2ccccc2)s1 | 0.9 | 0.72 | 7 | 0.9 | 6
N#CCc1ccc(NS(=O)(=O)c2cccs2)cc1 | 0.3 | -0.58 | 72* | 0.1 | 86*
Cc1ccc(N=C(NOC(=O)c2ccccc2)c2nonc2N)c(C)c1 | 0.9 | 0.017 | 5 | 1.1 | -12
COc1cc(NC(=O)CSc2nc3ccccc3c(=O)n2C)ccc1NC(=O)c1ccco1 | 0.9 | -0.55 | 14 | 1 | 0
C/C(N)=C(/C#N)C(=O)CSc1nnc(Nc2c(C)cccc2C)s1 | 0.3 | -0.15 | 69* | 0.3 | 72*
O=C(c1cccc(F)c1)N1CCN(Cc2ccco2)CC1 | 0.9 | -0.09 | 10 | 0.3 | 69*
COc1ccc(C2C(C#N)=C(N)Oc3n[nH]c(C)c32)cc1Cn1cc([N+](=O)[O-])cn1 (stereo not drawn) | 0.3 | -1.5 | 67* | 0.8 | 21
CCOC(=O)Nc1ccc2c(c1)N(C(=O)N1CCN(C)CC1)c1ccccc1S2 | 0.9 | 0.51 | 7 | 0.3 | 73*
O=C(OCc1nc2ccccc2c(=O)[nH]1)c1cccs1 | 0.4 | 0.032 | 59* | 0.4 | 58*
Cc1nc(SCC(=O)NCc2ccco2)nc(C)c1C | 1.2 | 0.79 | -19 | 0.7 | 28
CC(C)(C)C(=O)/C(=C\c1ccc([N+](=O)[O-])cc1)n1cncn1 | · | -0.18 | · | · | ·
CC(C(=O)Oc1ccc2c(c1)OCO2)N1C(=O)c2ccccc2C1=O (stereo not drawn) | 0.6 | -3.6* | 42 | 0.4 | 62*
Cc1ccc(CCNC(=O)C2CCC(=O)N2Cc2cccnc2)cc1 (stereo not drawn) | 0.6 | -0.07 | 40 | 0.4 | 59*
COCCNC(=O)Cn1nc(C(F)(F)F)cc1C | 0.9 | -0.19 | 6 | 1 | -1
O=C(CN1C(=O)c2ccccc2C1=O)Nc1ccccc1C(=O)NC1CCCCC1 | 0.3 | 1.1 | 65* | 1 | -4
CC12CCC(C(=O)Nc3cccc4ccccc34)(C1Br)C2(C)C (stereo not drawn) | 0.8 | -1.3 | 18 | 0.7 | 29

High-throughput results (PubChem)
